IL1B secr inh: inhibitors of inflammasome signaling (IL-1 beta secretion); actives 4.7% (n = 360,000); THP-1 LPS/ATP IL-1B secretion, AlphaLISA, 16 h; hits give low values; activity change, % at 57.5 µM; in the data active = activity change below about -50%; inconclusive = mostly about -30% to -49%
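THP-1 cells pretreated 1 hr with compounds (up to 57.5 uM final), then stimulated with LPS (250 ng/mL final) plus ATP (1.25 mM final); secreted IL-1B measured by AlphaLISA after 16 hr, decreased signal indicating inhibition.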
HepG2 tox: kills HepG2 cells in TGF-b inhibitor counter-screen; Potency, µM (top dose mostly 46.1 µM), hits mostly cytotoxic; AID 588856; HepG2 CAGA-GFP viability, ATP luminescence, 18 h; actives 0.76% (n = 410,000)
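CellTiter-Glo luminescence gave cytotoxicity after 18 hours at 37 degrees C. The cells were HepG2 CAGA-GFP in 1% FBS DMEM, stimulated with 500 pg/mL TGF-beta after compound addition. %Activity was normalised to no-cell wells (complete cell-killing) and DMSO (no toxicity), and curves were fitted and classified.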
TGFb inhibitor: blocks TGF-b signaling | HepG2 CAGA-GFP TGF-b/SMAD3 reporter, GFP fluorescence, 18 h; TGF-beta stimulated, 500 pg/mL final | Potency, µM (series often up to 46.1 µM), actives largely listed as inhibitors | actives 1.2% (n = 410,000) | AID 588855; also: nearly all actives have a fitted effect of over 65% in size
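Cell-based qHTS in HEPG2 carrying a CAGA-GFP Smad reporter; compounds added before 500 pg/mL final TGF-beta, 18 h incubation at 37 degrees C, GFP fluorescence quantified per cell by imaging cytometry.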
ATXN2 expr inh: inhibitors of ATXN2 expression | actives 0.72% (n = 360,000) | Potency, µM (highest dose often 57 µM), actives largely listed as inhibitors | HEK-293 ATXN2-luciferase reporter, luminescence, 24 h; also: nearly all actives have a fitted effect of over 55% in size
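qHTS (up to 57 uM final) was run with 24 h compound exposure of reporter cells at 37 °C. Each well was multiplexed: SteadyGlo luminescence measured ATXN2-luciferase expression after a fluorogenic Gly-Phe-AFC viability readout (25 uM final).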
S2 tox: reduces viability in counter-screen for ATXN expression inhibitors. S2 cells (HEK-293 line with an ATXN2-luciferase reporter) viability, CellTiter-Fluor protease fluorescence, 24 h. Potency, µM (top dose mostly 56.7 µM), actives largely listed as cytotoxic. actives 0.49% (n = 400,000). AID 651635; also: nearly all actives have a fitted effect of over 40% in size
Each line names hits and unclear results; the compound was inactive in the other large screens. In the library only some 5.7% were active in any assay of this set; here they are far more common. Unless noted, calls follow the shape of the dose curve; as a rule, active = well fitted curve in the direction sought with a large enough effect; inconclusive = small, poorly fitted or top-dose-only effect, or another doubt; inactive = no such curve, though single readings can be large; an effect the other way counts as inactive or inconclusive.

CC1CCCCC1NC(=O)COC(=O)c1ccc([N+](=O)[O-])o1 (stereo unspecified)	none
Cc1ccc(-n2nc3c(N4CCCC(C(=O)NCc5ccccc5C)C4)nnc(C)c3c2C)cc1 (stereo unspecified)	TGFb inhibitor inconclusive (no result: IL1B secr inh, ATXN2 expr inh, S2 tox)
Cc1cc(C(=O)Nc2ccccc2-c2nc(CNC(=O)C3COc4ccccc4O3)c(C)o2)c(C)o1 (stereo unspecified)	none (no result: IL1B secr inh, HepG2 tox, TGFb inhibitor, ATXN2 expr inh)
O=C(O/N=C\c1ccc(N2CCCCC2)c([N+](=O)[O-])c1)c1ccc(Cl)cc1Cl	S2 tox inconclusive
COc1ccc(NC(=O)c2c([N+](=O)[O-])c(C(C)(C)C)nn2C)cc1	IL1B secr inh -54
COc1ccc(-c2csc(NC(=O)CS(=O)(=O)c3ccccc3)n2)cc1OC	IL1B secr inh inconclusive (no result: ATXN2 expr inh)
Cc1ccccc1NC(=O)CSc1nc2c(oc3ccccc32)c(=O)n1-c1ccccc1F	TGFb inhibitor inconclusive (no result: IL1B secr inh)
Cc1ccccc1OCCCCCCN1CCNCC1	IL1B secr inh -74
CCOC(=O)c1sc(-c2ccc(Br)cc2)cc1N	none
Brc1ccc(C=Nc2ccc(Nc3ccccc3)cc2)s1	S2 tox inconclusive
COc1cccc(C(C)(O)c2nc(-c3cccc(C(C)C)c3)cs2)c1 (stereo unspecified)	IL1B secr inh -82.5, TGFb inhibitor inconclusive, ATXN2 expr inh inconclusive, S2 tox inconclusive
Cc1onc(-c2ccccc2Cl)c1C(=O)O/N=C(\N)c1cccc([N+](=O)[O-])c1	IL1B secr inh -62 (no result: ATXN2 expr inh)
COc1ccc2nc(C)cc(Nc3ccc(C)cc3)c2c1	IL1B secr inh inconclusive
Cc1ccc(-c2ccccc2NC(=O)CS(=O)CC(=O)Nc2ccc(C)c(Cl)c2)o1 (stereo unspecified)	IL1B secr inh -77, ATXN2 expr inh inconclusive
C=C1N(C)c2cc([N+](=O)[O-])c(N)cc2C1(C)C	IL1B secr inh -53
Cc1c(NC(=O)Nc2ccc(Cl)c(Cl)c2)sc(=S)n1C	IL1B secr inh -97, TGFb inhibitor inconclusive, ATXN2 expr inh inconclusive (no result: S2 tox)
CC1CCc2nc(NC(=O)CCSc3ccccc3)sc2C1 (stereo unspecified)	none
O=C(Nc1ccccc1)OC[C@@H]1C=CS(=O)(=O)N1Cc1ccc(Br)cc1	IL1B secr inh -68
COc1ccc(-c2csc(NCCc3nc4cc(Cl)c(Cl)cc4n3CCCO)n2)cc1	IL1B secr inh -58.4, TGFb inhibitor inconclusive, ATXN2 expr inh inconclusive, S2 tox inconclusive
COc1cc(NC(=S)NC(=O)c2ccc(C)cc2C)ccc1NC(=O)c1cccs1	none
O=C(Nc1cccc(-c2csc(-c3ccccc3)n2)c1)c1cccs1	IL1B secr inh -63, TGFb inhibitor inconclusive
CN(C)/[N+]([O-])=N/Oc1cc(ON=[N+]([O-])N2CCN(c3ncccn3)CC2)c([N+](=O)[O-])cc1[N+](=O)[O-]	TGFb inhibitor inconclusive (no result: IL1B secr inh, ATXN2 expr inh, S2 tox)
O=C(CSc1nnc(CCc2nc3ccccc3[nH]2)n1-c1ccccc1)NCc1ccccc1	none
CN(CC(=O)Nc1ccc(S(=O)(=O)N2CCCC2)cc1)Cc1ccc(Cl)cc1	TGFb inhibitor inconclusive
Cc1cccc(OCc2ccc(-c3nc(C#N)c(NCc4cccnc4)o3)o2)c1	TGFb inhibitor inconclusive, ATXN2 expr inh 28µM, S2 tox 22µM (no result: IL1B secr inh)
NC(=O)CCCn1c(C(=O)c2ccc(Cl)cc2)c2ccc([N+](=O)[O-])cc2[n+]1[O-]	TGFb inhibitor inconclusive, ATXN2 expr inh inconclusive, S2 tox 18µM
COC(=O)N/N=C/c1cn(Cc2ccc(F)cc2)c2ccccc12	TGFb inhibitor 5µM
Cc1cnc(NC(=O)c2ccc(OCC3CCCO3)cc2)s1 (stereo unspecified)	TGFb inhibitor inconclusive, ATXN2 expr inh inconclusive
CCN1C(=O)S/C(=C\c2ccc(N3CCOCC3)cc2C)C1=O	IL1B secr inh -54, S2 tox inconclusive
O=C(O)CCCN1C(=O)/C(=C/c2ccncc2)SC1=S	IL1B secr inh -80.2
COc1ccc(-n2ncc(C(=O)NCc3ccc4c(c3)OCO4)c2C2CCN(C(=O)OC(C)(C)C)CC2)cc1	TGFb inhibitor inconclusive (no result: IL1B secr inh, ATXN2 expr inh, S2 tox)
COc1ccccc1NC(C)C(=O)c1c[nH]c2ccccc12 (stereo unspecified)	none (no result: IL1B secr inh, ATXN2 expr inh, S2 tox)
CC(C)(C)OC(=O)NCCCCCNC(=O)c1nc[nH]c1C(=O)NCc1ccc(CNC(=O)OC(C)(C)C)cc1	IL1B secr inh inconclusive, TGFb inhibitor inconclusive, ATXN2 expr inh 20µM, S2 tox 16µM
COc1cccc(/C=N/NC(=O)c2ccc(-c3ccccc3)cc2)c1O	TGFb inhibitor inconclusive, ATXN2 expr inh 3.2µM, S2 tox inconclusive
COc1cccc(C2=NN(S(C)(=O)=O)C(c3cn(-c4ccccc4)nc3-c3cccs3)C2)c1 (stereo unspecified)	none (no result: IL1B secr inh)
Cc1ccc(S(=O)(=O)c2nc(S(=O)(=O)c3ccc(C)cc3)c(NCCCOC(C)C)s2)cc1	none (no result: IL1B secr inh)
CCC(C)NCC(=O)Nc1cc(S(=O)(=O)N(CC)c2ccccc2)ccc1Cl (stereo unspecified)	IL1B secr inh -52.9, S2 tox inconclusive
COc1ccc(CN2C(=O)/C(=C/c3ccncc3)SC2=S)cc1	IL1B secr inh -82.2, TGFb inhibitor inconclusive, S2 tox inconclusive
O=C(N/N=C/c1ccccc1)c1ccc(OCc2ccccc2)cc1	none (no result: ATXN2 expr inh)
CCC1CCCCN1CCCNC(=O)CSc1nc2nc(C)c(Cc3ccccc3)c(C)n2n1 (stereo unspecified)	IL1B secr inh -67
COc1cc(/C=C/C(=O)/C=C(O)/C=C/c2ccc(O)c(OC)c2)ccc1O	IL1B secr inh -88, TGFb inhibitor inconclusive, ATXN2 expr inh inconclusive, S2 tox inconclusive
Cc1ccnc2c(N)cccc12	none (no result: IL1B secr inh, ATXN2 expr inh, S2 tox)
COCCCNC(=O)c1ccc([N+](=O)[O-])cc1	none
COC(=O)c1ccc(CNC(=O)c2nc(Cn3nc(C)c(Br)c3C)no2)cc1	TGFb inhibitor inconclusive (no result: IL1B secr inh)
Cc1ccc(N(C)C(=O)Cn2nc(Cc3ccncc3)c3ccccc3c2=O)cc1C	TGFb inhibitor inconclusive (no result: IL1B secr inh, ATXN2 expr inh, S2 tox)
CCCCc1c(C)nc2cc(-c3ccco3)[nH]n2c1=O	IL1B secr inh -95.9
C=CCNc1nc(-c2sc(NC(C)=O)nc2C)cs1	IL1B secr inh -58
N#Cc1cc2sc3nnc(-c4ccncc4)n3c2cc1C#N	IL1B secr inh -83
COc1ccc2ncc3c(-c4ccc(C)c(C)c4)nn(CC(=O)Nc4ccccc4)c3c2c1	none (no result: IL1B secr inh)
O=C(CSc1nnc(CNC(=O)c2cccs2)o1)c1ccc(Cl)cc1	IL1B secr inh -57.6
COc1ccc(-c2csc(NC(=O)C3CC(=O)N(Cc4ccccc4)C3)n2)cc1OC (stereo unspecified)	IL1B secr inh -59.1
CN(C)CCN(Cc1ccco1)C(=O)c1oc2ccccc2c1NC(=O)c1cccc(F)c1	TGFb inhibitor inconclusive, ATXN2 expr inh inconclusive, S2 tox inconclusive (no result: IL1B secr inh)
Cc1cc(/C=C2\SC(=S)N(Cc3ccco3)C2=O)c(C)n1-c1cccnc1	none
CCOC(=O)C1CCN(C(=O)CCNC(=O)c2ccccc2OC)CC1	none
CN1CCC(CNc2ccc3ncc(-c4cccc(OC(F)(F)F)c4)n3n2)CC1	ATXN2 expr inh 24µM (no result: IL1B secr inh, HepG2 tox, TGFb inhibitor, S2 tox)
COc1cc(NC(=O)Cn2nnc(-c3ccccc3N)n2)cc(OC)c1	IL1B secr inh -59
